Experimental data reported in PubChem BioAssay AID760 (NMMLSC, 2007).
In all, about 190,000 compounds went through this assay and about 360 (0.19%) were called active. About 2% were inconclusive and are not listed.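 The calls were made as follows: active = GTP binding activity at least 20 points away from 100%, either lowered or raised; inconclusive = signal likely due to the compound's own green fluorescence; inactive = the rest.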 What follows is part of a selection rich in actives, with near analogues and random picks from the rest.

Molecular target: Ras-related protein Rab-2A (Canis lupus familiaris) (UniProt P61105)
Experiment: Rab2 wt fluorescent GTP binding changes, either direction – biochemical, dog, bead-based flow cytometry, multiplex, primary screen (AID 760);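 also: 0% = beads with excess unlabeled GTP and 100% = no-compound control corrected for plate trend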
Settings: GST-Rab2 wt beads, Bodipy-GTP binding, at 10 µM

GTP binding activity, active:
C=CCN(CC=C)S(=O)(=O)c1ccc(C(=O)Nc2nc3c(s2)CCc2ccccc2-3)cc1 39%
O=C(O)/C=C/c1cn(Cc2ccccc2)nc1-c1cccs1 127% [activator]
COc1ccc(/C=N/Nc2ncnc3sc4c(c23)CCCC4)cc1O 71%

GTP binding activity, inactive:
Cc1nn(CC(=O)Nc2ccc(C#N)cc2)c(C)c1[N+](=O)[O-] 99%
CCC(O)C1CCN(Cc2cn(-c3ccc(OC)cc3)nc2-c2cccc(F)c2)CC1 (centres undefined) 102%
COC(=O)c1ccc(/C=N/N2C(C)CCCC2C)cc1 (centres undefined) 100%
CCCOC1CCCN(Cc2cn(C)nc2-c2ccccc2F)C1 (centres undefined) 96%
CCC1(CC)NC(=O)N(Cc2nc3ccccc3s2)C1=O 98%
N#C/C(C(=S)Nc1ccccc1)=C1/NN=C(N2CCOCC2)N1c1ccccc1 90%
O=C(/C=C\c1cn(-c2ccccc2)nc1-c1cccs1)N1CCOCC1 104%
CCOC(=O)CN/C=C(\C#N)c1ccc(F)cc1 102%
Cc1cccc(CN2CCN(Cc3cnn(-c4ccccc4F)c3)CC2CCO)n1 (centres undefined) 99%
CCCOCC(O)CC(CC)C(=O)NNC(=S)Nc1ccccc1 (centres undefined) 100%
O=C(NNC(=O)c1ccccc1[N+](=O)[O-])Nc1ccccc1C(F)(F)F 101%
COc1ccc(CCNC(=O)COC(=O)Cc2cc(OC)c(OC)c(OC)c2)cc1 96%
CCCCC(NC(=O)c1cccc(Br)c1)C(=O)O (centres undefined) 93%
Cc1ccc(N(C(=O)c2ccc(S(=O)(=O)N(C)C)cc2)C2C=CS(=O)(=O)C2)cc1 (centres undefined) 99%
Cc1ccc(CNC(=O)CCNS(=O)(=O)c2ccc(Br)s2)cc1 99%
S=c1[nH]nc(Nc2ccccc2)s1 92%
O=C(CC1SC(=Nc2ccccc2F)N(CCN2CCOCC2)C1=O)Nc1ccc(F)cc1F (centres undefined) 97%
COc1ccc2oc(=O)c(C(=O)N3CCCC3)cc2c1 98%
O=C1c2cccc3c([N+](=O)[O-])ccc(c23)C(=O)N1CC1CCCO1 (centres undefined) 95%
O=c1[nH]n2c(-c3ccccc3)nc(O)c2c2ccccc12 95%
COc1ccc(CC(=O)NCc2nnc(SCC(=O)Nc3ncc(C)s3)n2C)cc1 98%
CC1(C)CN(c2ccc(-c3ccnc4ncnn34)cc2)C1=O 99%
O=C(CCC(=O)N1CCCC1)Nc1ccc([N+](=O)[O-])cc1 101%
CCOC(=O)C1(Cc2ccc(Cl)cc2)CCN(C(=O)C2=NNC(=O)CC2)CC1 101%
Cc1cc(=O)oc2c1c(C)nn2-c1ccc(Cl)cc1 100%
O=C(O)/C=C/c1cn(-c2ccccc2)nc1-c1cccs1 93%
COC(=O)c1ccc(NC(=S)NN2CCOCC2)cc1 99%
O=C(CCn1c(=O)[nH]c2ccccc2c1=O)NCCCN1CCN(c2cccc(Cl)c2)CC1 101%
C/C(=N\NC(=O)OC(C)(C)C)c1ccc[nH]1 98%
COc1ccc(C(=O)OCC(=O)NCC2CCCO2)cc1[N+](=O)[O-] (centres undefined) 93%
O=C(Cn1nnc2ccccc2c1=O)NCc1ccc(Cl)cc1 100%
CS/C(=C\[N+](=O)[O-])Nc1ccc(C)cc1 100%
O=C(NCc1ccccc1Cl)C1CCN(S(=O)(=O)N2CCOCC2)CC1 104%
COC(=O)c1sc2[nH]c(=S)n(N)c(=O)c2c1C 100%
CC1(C)CC(=O)c2ccc(O)cc2O1 97%
O=C(Nc1ccc(F)cc1)C1CCN(C(=O)c2ccc([N+](=O)[O-])cc2)CC1 97%
O=C(N/C(=C\c1ccc(F)cc1)C(=O)N1CCCCCC1)c1ccccc1 98%
Fc1ccccc1Cc1ccc(Cl)nn1 96%
O=C(Cc1ccccc1)N1CCN(S(=O)(=O)c2ccc([N+](=O)[O-])cc2)CC1 98%
CCOC(=O)C1=C(CN2CCCCCC2)NC(=O)NC1c1cccc([N+](=O)[O-])c1 (centres undefined) 97%
Clc1ccc(CN2CCN(/N=C/c3cccnc3)CC2)cc1 101%
O=C(CCc1ccccc1)NCCc1cccs1 100%
COc1ccc(S(=O)(=O)N(C)C)cc1NC(=O)CSc1ncccn1 97%
Cc1ccnc(NC(=O)CCCOc2ccccc2)c1 97%
COc1ccc(OC)c(-c2csc(NC(=O)C3=NNC(=O)CC3)n2)c1 96%
CC(C)NC(=O)/C(C#N)=C\c1ccc(N(C)C)c(Br)c1 94%
